# Measurements from PubChem BioAssay (NCI).
# The panel holds about 79,000 compounds, 15% with a hit somewhere; the sample as a whole holds those more often. A number with no mark means an inactive call. Activity calls are given as the source filed them. Rule as the data show it: active = growth inhibition above about 70%; inactive = the rest. *1 amine or outer side, *2 acyl side, *3 side chain or, on linkers, in order; H or OH if unused. Where a SMILES comes first, the peptide text is derived from it. Bridges are numbered along the chain shown (N, C = ends). Roman numbers before positions name the chains, in order. [ ]: non-standard residue; d: D form. Actinocin(1to9) = Cc1c2oc3c(C)ccc(C(=O)[*:2])c3nc-2c(C(=O)[*:1])c(N)c1=O; NMeV = CN[CH](C(=O)O)C(C)C; Sar = CNCC(=O)O
# Key:
# [1] = NCI Yeast Anticancer Drug Screen. Data for the rad50 strain (AID 155);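 also: 0% = growth of vehicle-only cultures of the same strain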; settings: S. cerevisiae rad50 strain growth inhibition, hits give high values
# In short: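 Inhibition values express reduced yeast growth in compound-treated cultures relative to vehicle-treated controls.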
# [2] = NCI Yeast Anticancer Drug Screen. Data for the mec2-1 strain (AID 157); settings: S. cerevisiae mec2-1 strain, hits give high values
# In short: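 Test agents were screened against the mec2-1 yeast strain, with defined DNA repair or cell cycle alteration. Growth was scored as inhibition against vehicle-only controls.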
# [3] = NCI Yeast Anticancer Drug Screen. Data for the sgs1 mgt1 strain (AID 161);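 also: 0% = growth of cultures given vehicle only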; settings: S. cerevisiae sgs1 mgt1 strain, hits give high values
# In short: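 Test agents were incubated with a DNA-repair-mutant yeast strain. Growth was then read and compared against vehicle-treated controls.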
# [4] = NCI Yeast Anticancer Drug Screen. Data for the cln2 rad14 strain (AID 165);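 also: 0% = growth equal to vehicle treated cultures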; settings: S. cerevisiae cln2 rad14 strain, hits give high values
# In short: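 Growth of compound-exposed yeast (cln2 rad14 genotype) measured and expressed as inhibition relative to vehicle.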
# [5] = NCI Yeast Anticancer Drug Screen. Data for the bub3 strain (AID 167); settings: S. cerevisiae bub3 mutant strain, hits give high values
# In short: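 Steps: expose the mutant yeast strain to compound; grow alongside vehicle-treated cultures; measure growth; express inhibition against the vehicle cultures.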
# [6] = NCI Yeast Anticancer Drug Screen. Data for the mlh1 rad18 strain (AID 175); settings: S. cerevisiae mlh1 rad18 strain growth inhibition, hits give high values
# In short: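 In this whole-cell yeast screen, a strain with altered DNA damage repair is challenged with compound, and its growth is measured against matched vehicle-treated controls.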
# [7] = at 5.0 µM (retest, dose inferred, filed as 0.5)
# [8] = at 50.0 µM (retest, dose inferred, filed as 5.0)
Structure (SMILES),"growth inhibition [1, 7]","growth inhibition [1, 8]",growth inhibition ([1]; at 50.0 µM),"growth inhibition [2, 7]","growth inhibition [2, 8]",growth inhibition ([2]; at 50.0 µM),"growth inhibition [3, 7]","growth inhibition [3, 8]",growth inhibition ([3]; at 50.0 µM),"growth inhibition [4, 7]","growth inhibition [4, 8]",growth inhibition ([4]; at 50.0 µM),"growth inhibition [5, 7]","growth inhibition [5, 8]",growth inhibition ([5]; at 50.0 µM),"growth inhibition [6, 7]","growth inhibition [6, 8]",growth inhibition ([6]; at 50.0 µM)
CCOC(=O)C1C(C(C)C)C2(C#N)C(=N)OC1(C)C2(C#N)C#N (centres undefined),15%,63%,44.8%,6%,53%,52.2%,19%,58%,49.8%,6%,37%,30.2%,14%,62%,39.5%,18%,72% (active),42.5%
CCCCCCCCc1cc(Cl)c(O)c(Cl)c1,3%,75% (active),99.5% (active),-8%,90% (active),99.6% (active),-14%,98% (active),99.2% (active),-13%,97% (active),99.6% (active),-11%,66%,98.7% (active),-10%,98% (active),99.3% (active)
Cc1ccc2cccc(OC(=O)Nc3cccc(C(F)(F)F)c3)c2n1,50%,95% (active),91.4% (active),39%,98% (active),89.9% (active),50%,100% (active),91.1% (active),38%,98% (active),91% (active),42%,98% (active),90.9% (active),50%,98% (active),92.5% (active)
CC1=CC[C@@H]2[C@@H](CC[C@@]2(C)O)C(C)(C)[C@H]1CC[C@@H]1[C@@]2(C)CC[C@@H](O)C(C)(C)O[C@@H]2CC[C@]1(C)O,12%,39%,62.9%,-8%,19%,38%,4%,70% (active),77.5% (active),18%,19%,46%,17%,33%,45.8%,-2%,20%,12.6%
Cc1ccccc1N=C(N)Nc1ccccc1C (tested in a mixture with another compound),0%,15%,12.9%,-2%,7%,27.8%,-1%,5%,30.6%,-2%,-16%,-62.5%,3%,11%,11.5%,-2%,13%,28.6%
CN1CCC(c2ccccc2)(c2ccccc2)C(=O)C1,11%,95% (active),95.2% (active),-5%,83% (active),94% (active),21%,95% (active),93.8% (active),15%,69%,74.3% (active),34%,96% (active),89.2% (active),47%,95% (active),94.5% (active)
CCCCCCCCCCCC[n+]1ccccc1 (tested in a mixture with another compound),34%,96% (active),99.1% (active),91% (active),96% (active),99.1% (active),31%,97% (active),99.1% (active),18%,94% (active),98.5% (active),88% (active),96% (active),99.2% (active),21%,95% (active),99% (active)
CCN(CC)CCNC(Cc1ccccc1)c1ccc(OCc2ccccc2)cc1 (centres undefined),39%,98% (active),86.7% (active),28%,98% (active),42.4%,42%,99% (active),72% (active),35%,94% (active),57.2%,49%,99% (active),87.6% (active),47%,98% (active),84.8% (active)
Oc1c(C(Nc2ccccc2)c2ccccc2)ccc2cccnc12 (centres undefined),-5%,92% (active),96.9% (active),-2%,97% (active),81.2% (active),-4%,94% (active),99% (active),-4%,92% (active),96.2% (active),-8%,94% (active),84% (active),0%,92% (active),96% (active)
Oc1c(Cl)cc(Cl)cc1C=NCC1CCC(CN=Cc2cc(Cl)cc(Cl)c2O)CC1 (centres undefined),60%,86% (active),87.5% (active),41%,92% (active),91% (active),67%,96% (active),90.3% (active),39%,58%,80.1% (active),73% (active),94% (active),88.4% (active),72% (active),97% (active),85.8% (active)
CCCCCCCCCCCC[n+]1ccc2ccccc2c1,97% (active),99% (active),99.6% (active),99% (active),100% (active),99.7% (active),98% (active),99% (active),99.2% (active),98% (active),100% (active),98.1% (active),99% (active),99% (active),99.5% (active),98% (active),100% (active),99.5% (active)
"CCC(C)C1NC(=O)C(NC(=O)c2c3nc4c(C(=O)NC5C(=O)NC(C(C)CC)C(=O)N6CCCC6C(=O)N(C)CC(=O)N(C)C(C(C)C)C(=O)OC5C)ccc(C)c4oc-3c(C)c(=O)c2N)C(C)OC(=O)C(C(C)C)N(C)C(=O)CN(C)C(=O)C2CCCN2C1=O (centres undefined) (I: TIP[Sar][NMeV] / II: TIP[Sar][NMeV]; ester I:1-I:C, II:1-II:C; linker I:N-II:N via Actinocin(1to9); configuration not given here)",66%,98% (active),91% (active),33%,99% (active),93.7% (active),32%,98% (active),92.5% (active),38%,97% (active),90.7% (active),43%,99% (active),92.6% (active),67%,98% (active),88.3% (active)
C[C@@]1(CO)[C@H](O)CC[C@@]2(C)[C@H]1CC[C@H]1C[C@@H]3C[C@@]12CC[C@@]3(O)COC(=O)CN,0%,65%,97.3% (active),-1%,98% (active),57.1%,-1%,46%,61.6%,-12%,49%,22.9%,11%,33%,91.7% (active),6%,97% (active),93.8% (active)
